The nature of assay [1]: Human pregnane X receptor (PXR) small molecule agonists, qHTS cell viability counter screen (AID 1346977). Note: nearly all actives have a fitted effect of over 50% in size. Note: potency is the fitted concentration of half-maximal effect. Summed up:
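In each well, the PXR reporter HepG2 line was checked for viability: CellTiter-Fluor reagent added 23hr post-dosing, fluorescence read after 1hr incubation at 37C.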
(In general: qHTS replaces the single test concentration by a dilution series.)

A short description of assay [2]: Caspase-3/7 induction in HepG2 cells by small molecules, qHTS assay (AID 1346978). Note: nearly all actives have a fitted effect of over 15% in size. Summed up: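 Wild-type HepG2 cells, 2,000/well, settled 5 hr at 37 C and 5% CO2, then compound-treated for 17 hr; caspase-3/7 activity read by luminescent Caspase-Glo 3/7 after 30 min at room temperature.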
The nature of assay [3]: Caspase-3/7 induction in CHO-K1 cells by small molecules, qHTS cell viability counter screen (AID 1346979). Note: nearly all actives have a fitted effect of over 35% in size. Note: potency is the fitted concentration of half-maximal effect. The gist of the method: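 Following a 5hr settling period, CHO-K1 cells at 1,500 per well received DMSO-dissolved compounds. Cell viability was quantified 16hr later by CellTiter-Fluor fluorescence, measured after 1hr with reagent at 37C.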
The nature of assay [4]: Caspase-3/7 induction in CHO-K1 cells by small molecules, qHTS assay (AID 1346980). Note: nearly all actives have a fitted effect of over 15% in size. Summed up:
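Wild-type CHO-K1 cells exposed to compounds for 17hr at 37 C, 5% CO2. Caspase-3/7 activity then measured by Caspase-Glo 3/7 luminescence after 30min at room temperature.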

A short description of assay [5]: Caspase-3/7 induction in HepG2 cells by small molecules, qHTS cell viability counter screen (AID 1346981). Note: nearly all actives have a fitted effect of over 30% in size. Note: potency is the fitted concentration of half-maximal effect. Summed up:
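Steps: seed 2,000 HepG2 cells per well; incubate 5 hr at 37 C; pin-add compounds in DMSO; incubate 16 hr; add CellTiter-Fluor; after 1 hr at 37 C and 5% CO2, read fluorescence.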

Assay [6] concerns the target Nuclear receptor subfamily 1 group I member 2 (Homo sapiens) (UniProt O75469). Kind of assay: Human pregnane X receptor (PXR) small molecule agonists, qHTS assay (AID 1346982). Note: nearly all actives have a fitted effect of over 35% in size. Note: potency is the fitted concentration of half-maximal effect. Summed up:
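Agonist mode qHTS: PXR-Luc HepG2 cells plated 5 hr before DMSO-dissolved compounds were pinned in, cultured 24 hr at 37 C, 5% CO2; ONE-Glo luminescence readout.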

Assay [7] deals with Cytochrome P450 2D6 (Homo sapiens) (UniProt P10635). Nature of the assay: Cytochrome P450 Family 2 Subfamily D Member 6 (CYP2D6) small molecule antagonists: luciferase reporter qHTS assay (AID 1671196). Note: nearly all actives have a fitted effect of over 50% in size. Note: potency is the fitted concentration of half-maximal effect. The gist of the method:
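P450-Glo format: CYP2D6 converts a proluciferin substrate to luciferin in an NADPH-driven reaction lasting 1 h at room temperature. Light output, proportional to CYP2D6 activity, reflects interference by test chemicals.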

The target in assay [8] is Cytochrome P450 2C9 (Homo sapiens) (UniProt P11712). Nature of the assay: Cytochrome P450 Family 2 Subfamily C Member 9 (CYP2C9) small molecule antagonists: luciferase reporter qHTS assay (AID 1671198). Note: nearly all actives have a fitted effect of over 50% in size. Note: potency is the fitted concentration of half-maximal effect. Summed up:
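P450-Glo proluciferin substrate with CYP2C9 enzyme; 10 min RT preincubation, then NADPH regeneration 1 h at 37C; luciferin detection reagent 20 min RT, luminescence in relative luminescence units.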
For orientation: A reporter such as luciferase makes a cellular process visible.

Assay [9] addresses Cytochrome P450 1A2 (Homo sapiens) (UniProt P05177). Kind of assay: Cytochrome P450 Family 1 Subfamily A Member 2 (CYP1A2) small molecule antagonists: luciferase reporter qHTS assay (AID 1671199). Note: nearly all actives have a fitted effect of over 50% in size. Note: potency is the fitted concentration of half-maximal effect. The gist of the method: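 Inhibition of CYP1A2 conversion of proluciferin to luciferin, detected by luminescence. Reaction run 1 h at room temperature with NADPH regeneration after brief compound preincubation.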

In assay [10] the target is Voltage-gated inwardly rectifying potassium channel KCNH2 (Homo sapiens) (UniProt Q12809). Nature of the assay: Human Ether-a-go-go-Related Gene (hERG) channel small molecule antagonists: fluorescence cell-based qHTS assay (AID 1671200). Note: nearly all actives have a fitted effect of over 50% in size. Note: potency is the fitted concentration of half-maximal effect. The gist of the method:
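In this thallium-flux screen, overnight-cultured U2OS cells bearing the channel are dye-loaded in darkness for an hour, rested 10 min at room temperature, and then monitored kinetically at 480/540 nm for two minutes post-stimulus.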
On the technique in general: Block of hERG is tested as a sign of cardiac risk.

Assay [11] concerns the target Cytochrome P450 3A4 (Homo sapiens) (UniProt P08684). Nature of the assay: Cytochrome P450 Family 3 Subfamily A Member 4 (CYP3A4) small molecule antagonists: luciferase reporter qHTS assay (AID 1671201). Note: nearly all actives have a fitted effect of over 50% in size. Note: potency is the fitted concentration of half-maximal effect. Summed up:
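CYP3A4 activity was followed with a P450-Glo proluciferin substrate. Test compounds in DMSO were preincubated 10 min; NADPH regeneration then ran 1 h, and light output was read 20 min after detection reagent.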

Assay [12] concerns the target Cytochrome P450 2C19 (Homo sapiens) (UniProt P33261). Kind of assay: Cytochrome P450 Family 2 Subfamily C Member 19 (CYP2C19) small molecule antagonists: luciferase reporter qHTS assay (AID 1671197). Note: nearly all actives have a fitted effect of over 65% in size. Note: potency is the fitted concentration of half-maximal effect. The gist of the method:
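P450-Glo CYP2C19 screening system; proluciferin substrate; DMSO compound stocks; 10 min RT preincubation; NADPH regeneration, 1 h at 37C; luciferin detection reagent, 20 min RT; luminescence as RLU.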

Among the data in PubChem BioAssay (Tox21) are Potency values, retold here.

The structures appear in SMILES notation. Values joined by “and” are separate entries in the source; they are usually repeats but may differ in a detail not shown here. Identical values can stand only once. Results filed as inconclusive are left out. Some compounds were tested as several samples or in several runs, with calls that do not always agree. Active and inactive are the calls of the source. Calls come from the whole dose curve; as a rule, active = well fitted curve in the direction sought with a large enough effect in the repeat runs; inconclusive = weak or mixed curves; inactive = no such curve, though single readings can be large; an effect the other way counts as inactive or inconclusive.

Sequence of Cytochrome P450 1A2 (Homo sapiens) (P05177 whole entry, looked up): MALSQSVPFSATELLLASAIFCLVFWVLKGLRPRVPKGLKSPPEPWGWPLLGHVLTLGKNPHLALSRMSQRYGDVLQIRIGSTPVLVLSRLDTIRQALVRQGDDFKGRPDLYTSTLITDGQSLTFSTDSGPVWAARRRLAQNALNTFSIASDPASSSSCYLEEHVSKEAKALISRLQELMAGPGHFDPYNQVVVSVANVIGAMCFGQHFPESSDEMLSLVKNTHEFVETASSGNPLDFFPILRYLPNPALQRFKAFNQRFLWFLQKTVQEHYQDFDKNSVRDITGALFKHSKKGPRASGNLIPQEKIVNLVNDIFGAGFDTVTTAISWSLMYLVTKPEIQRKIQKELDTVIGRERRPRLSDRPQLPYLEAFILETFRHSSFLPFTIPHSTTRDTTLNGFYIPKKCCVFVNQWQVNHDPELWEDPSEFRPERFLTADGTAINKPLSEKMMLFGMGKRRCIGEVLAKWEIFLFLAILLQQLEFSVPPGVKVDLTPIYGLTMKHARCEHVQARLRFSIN
Sequence of Cytochrome P450 2C19 (Homo sapiens) (P33261 whole entry, looked up): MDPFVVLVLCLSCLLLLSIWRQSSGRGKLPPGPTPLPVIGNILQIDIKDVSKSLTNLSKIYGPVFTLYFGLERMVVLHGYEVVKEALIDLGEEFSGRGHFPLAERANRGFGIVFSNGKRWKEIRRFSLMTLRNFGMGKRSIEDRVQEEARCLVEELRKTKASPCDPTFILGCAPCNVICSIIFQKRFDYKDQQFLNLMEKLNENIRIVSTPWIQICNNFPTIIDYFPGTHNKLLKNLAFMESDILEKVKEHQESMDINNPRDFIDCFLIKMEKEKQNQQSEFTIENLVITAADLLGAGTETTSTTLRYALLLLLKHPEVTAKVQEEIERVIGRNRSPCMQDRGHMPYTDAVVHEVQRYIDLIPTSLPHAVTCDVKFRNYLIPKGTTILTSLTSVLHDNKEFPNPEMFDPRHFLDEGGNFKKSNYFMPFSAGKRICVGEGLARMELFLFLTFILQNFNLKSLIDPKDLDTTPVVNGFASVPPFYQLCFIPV
Sequence of Nuclear receptor subfamily 1 group I member 2 (Homo sapiens) (O75469 whole entry, looked up): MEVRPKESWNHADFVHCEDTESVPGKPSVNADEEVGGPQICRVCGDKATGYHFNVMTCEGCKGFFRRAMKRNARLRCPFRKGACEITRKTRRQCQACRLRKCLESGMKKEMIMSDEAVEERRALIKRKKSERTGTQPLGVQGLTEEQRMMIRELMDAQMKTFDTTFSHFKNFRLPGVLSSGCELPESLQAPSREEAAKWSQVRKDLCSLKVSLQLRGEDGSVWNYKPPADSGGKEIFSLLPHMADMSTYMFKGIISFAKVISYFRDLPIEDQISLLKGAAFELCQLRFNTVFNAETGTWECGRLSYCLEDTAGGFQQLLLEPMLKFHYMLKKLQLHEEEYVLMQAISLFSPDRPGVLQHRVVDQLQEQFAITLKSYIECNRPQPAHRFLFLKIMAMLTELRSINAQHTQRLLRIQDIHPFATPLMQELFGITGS
Sequence of Cytochrome P450 2C9 (Homo sapiens) (P11712 whole entry, looked up): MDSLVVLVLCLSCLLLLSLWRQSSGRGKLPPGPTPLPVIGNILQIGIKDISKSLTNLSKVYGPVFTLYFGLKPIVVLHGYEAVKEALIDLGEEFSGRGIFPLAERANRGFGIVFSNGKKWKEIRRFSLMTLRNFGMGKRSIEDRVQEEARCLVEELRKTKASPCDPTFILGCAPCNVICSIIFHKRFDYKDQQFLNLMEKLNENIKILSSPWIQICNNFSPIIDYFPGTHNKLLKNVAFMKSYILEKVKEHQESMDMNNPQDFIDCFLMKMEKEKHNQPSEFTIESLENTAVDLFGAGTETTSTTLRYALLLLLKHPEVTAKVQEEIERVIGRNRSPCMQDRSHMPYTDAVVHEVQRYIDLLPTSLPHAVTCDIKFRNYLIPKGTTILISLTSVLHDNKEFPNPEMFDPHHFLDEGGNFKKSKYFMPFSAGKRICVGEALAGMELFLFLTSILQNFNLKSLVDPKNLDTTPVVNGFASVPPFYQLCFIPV
Sequence of Voltage-gated inwardly rectifying potassium channel KCNH2 (Homo sapiens) (Q12809 whole entry, looked up): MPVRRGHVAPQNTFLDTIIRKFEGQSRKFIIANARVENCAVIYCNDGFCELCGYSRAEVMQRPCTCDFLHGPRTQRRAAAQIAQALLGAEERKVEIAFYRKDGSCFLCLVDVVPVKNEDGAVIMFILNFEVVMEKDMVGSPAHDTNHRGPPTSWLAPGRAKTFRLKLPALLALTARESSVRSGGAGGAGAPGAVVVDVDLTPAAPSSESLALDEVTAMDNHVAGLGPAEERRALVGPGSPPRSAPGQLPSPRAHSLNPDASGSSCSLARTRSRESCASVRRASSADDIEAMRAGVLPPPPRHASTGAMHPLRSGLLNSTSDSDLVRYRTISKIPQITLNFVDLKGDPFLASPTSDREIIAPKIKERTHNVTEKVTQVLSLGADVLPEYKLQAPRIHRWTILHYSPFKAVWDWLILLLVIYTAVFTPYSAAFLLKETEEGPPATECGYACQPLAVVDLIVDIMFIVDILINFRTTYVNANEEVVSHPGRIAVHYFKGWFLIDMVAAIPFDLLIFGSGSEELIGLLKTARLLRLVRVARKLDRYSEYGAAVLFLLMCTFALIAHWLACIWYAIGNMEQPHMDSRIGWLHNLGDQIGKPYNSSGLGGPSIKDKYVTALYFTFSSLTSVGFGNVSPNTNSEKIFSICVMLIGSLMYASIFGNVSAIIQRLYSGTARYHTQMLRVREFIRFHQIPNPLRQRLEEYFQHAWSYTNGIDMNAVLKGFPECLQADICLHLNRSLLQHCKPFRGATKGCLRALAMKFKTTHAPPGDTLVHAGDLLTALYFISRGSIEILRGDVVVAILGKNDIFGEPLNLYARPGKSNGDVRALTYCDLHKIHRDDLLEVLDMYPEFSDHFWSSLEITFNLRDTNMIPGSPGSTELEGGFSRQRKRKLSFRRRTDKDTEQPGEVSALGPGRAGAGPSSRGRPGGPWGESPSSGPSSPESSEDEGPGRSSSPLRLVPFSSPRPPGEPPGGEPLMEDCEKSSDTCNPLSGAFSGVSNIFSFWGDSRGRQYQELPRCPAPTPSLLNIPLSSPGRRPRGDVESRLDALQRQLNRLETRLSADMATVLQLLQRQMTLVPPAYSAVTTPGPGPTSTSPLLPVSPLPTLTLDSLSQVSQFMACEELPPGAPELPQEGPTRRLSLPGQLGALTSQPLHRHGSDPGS
Sequence of Cytochrome P450 2D6 (Homo sapiens) (P10635 whole entry, looked up): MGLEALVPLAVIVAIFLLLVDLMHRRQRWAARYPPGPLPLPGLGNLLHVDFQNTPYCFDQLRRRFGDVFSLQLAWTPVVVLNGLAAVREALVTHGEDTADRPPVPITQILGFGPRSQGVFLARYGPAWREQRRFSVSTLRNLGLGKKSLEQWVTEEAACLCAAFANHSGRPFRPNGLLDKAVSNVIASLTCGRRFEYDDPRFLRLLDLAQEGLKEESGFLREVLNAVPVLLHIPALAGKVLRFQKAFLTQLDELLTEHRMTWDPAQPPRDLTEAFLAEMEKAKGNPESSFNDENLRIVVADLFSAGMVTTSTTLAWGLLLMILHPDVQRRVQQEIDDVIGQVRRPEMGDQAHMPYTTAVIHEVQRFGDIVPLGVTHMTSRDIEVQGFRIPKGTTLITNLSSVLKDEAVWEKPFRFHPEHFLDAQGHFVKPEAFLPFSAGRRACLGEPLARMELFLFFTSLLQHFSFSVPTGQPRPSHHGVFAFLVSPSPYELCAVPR
Sequence of Cytochrome P450 3A4 (Homo sapiens) (P08684 whole entry, looked up): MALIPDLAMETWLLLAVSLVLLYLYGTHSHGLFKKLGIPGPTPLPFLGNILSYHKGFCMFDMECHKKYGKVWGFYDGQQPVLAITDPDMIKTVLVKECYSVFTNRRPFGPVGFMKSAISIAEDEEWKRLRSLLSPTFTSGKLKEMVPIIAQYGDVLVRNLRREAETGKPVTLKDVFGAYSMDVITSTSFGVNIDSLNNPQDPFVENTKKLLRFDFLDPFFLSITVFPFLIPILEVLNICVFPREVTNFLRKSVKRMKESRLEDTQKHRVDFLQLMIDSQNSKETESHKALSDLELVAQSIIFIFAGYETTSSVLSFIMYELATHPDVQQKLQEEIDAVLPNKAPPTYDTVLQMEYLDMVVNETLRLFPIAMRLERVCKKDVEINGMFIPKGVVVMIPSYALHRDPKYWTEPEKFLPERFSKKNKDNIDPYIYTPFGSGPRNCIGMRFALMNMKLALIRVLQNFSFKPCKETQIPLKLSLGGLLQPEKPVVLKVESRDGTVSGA

With `CCC(C)CO` (centres undefined), the Potency entry in [1], in [2], in [3], in assay [4], in assay [5] and in [6] was “inactive” throughout. In addition, the Potency result in [7], in assay [8], in assay [9], in [10] and in assay [11] was “inactive” throughout.
Take `CCC(C)OC(=O)c1ccc(O)cc1` (centres undefined): the Potency result in assay [1], in [2], in assay [3], in assay [4], in assay [5] and in [10] was “inactive” in each case. In assay [11], the Potency result was “inactive”. Moreover, the Potency is 69 µM (active) and 54.5 µM (active) in assay [6]; 63.3 µM (active) in [7]; 35.8 µM (active) and 25.2 µM (active) in assay [12]; 20.1 µM (active) and 35.6 µM (active) in assay [9].
Turning to `CC(C)OC(=O)C(C)(C)Oc1ccc(C(=O)c2ccc(Cl)cc2)cc1`, the Potency entry in assay [1], in assay [2], in [4], in [5], in assay [7] and in assay [11] was “inactive” throughout. Moreover, the Potency was 54.5 µM (active) in assay [3]; 27.3 µM (active) in assay [6]; 8.94 µM (active) and 5.49 µM (active) in assay [12]; 3.56 µM (active) and 1.74 µM (active) in assay [8]; 35.6 µM (active) in [9]; 27.5 µM (active) and 8.49 µM (active) in [10].
Turning to `CC(=O)C1(C)CC2=C(CCCC2(C)C)CC1C` (centres undefined), the Potency result in assay [1], in assay [2], in assay [3], in assay [4], in assay [5] and in assay [6] was “inactive” in each case. The Potency entry in [7], in [8], in [9], in [10] and in assay [11] was “inactive” in each case.
Take `CCCCCCCCCCCO`: the Potency result in assay [1], in assay [2], in [3], in assay [4], in assay [5] and in assay [6] was “inactive” throughout. Besides, the Potency entry in assay [7], in [10] and in [11] was “inactive” each time. In assay [12], the Potency is 20.5 µM (active) and inactive.
Take `OC1CCCCCCCCCCC1`: the Potency entry in assay [1], in assay [2], in [3], in assay [4], in [5] and in [7] was “inactive” in each case. The Potency result in [8] and in assay [10] was “inactive” in each case. The Potency in assay [6] is 61.7 µM (active) and inactive; in assay [9], 25.2 µM (active).
For `COC(C)COC(C)COC(C)CO` (centres undefined), the Potency entry in [1], in assay [2], in assay [3], in assay [4], in assay [5] and in assay [6] was “inactive” each time. The Potency entry in assay [7], in [9], in assay [10] and in [11] was “inactive” in each case. Further, the Potency in assay [8] is 22.4 µM (active).
With `O=C1OC2(c3cc(Br)c(O)c(Br)c3Oc3c2cc(Br)c(O)c3Br)c2c(Cl)c(Cl)c(Cl)c(Cl)c21`, the Potency was 2.51 µM (active) and 11.7 µM (active) in assay [1]; 6.87 µM (active) and 14.8 µM (active) in [3]; 9.7 µM (active) and 16.6 µM (active) in [5]; 24.2 µM (active) in assay [7]; 38.4 µM (active) in assay [12]; 10 µM (active) and 17.2 µM (active) in assay [8]. In addition, the Potency in [9] was 12.6 µM (active); in assay [11], 71.1 µM (active) and inactive. Also, the Potency result in assay [2], in [4], in [6] and in assay [10] was “inactive” throughout.
Turning to `COC(=O)Nc1nc2ccc(S(=O)c3ccccc3)cc2[nH]1` (centres undefined), the Potency result in assay [1], in [2], in assay [4], in assay [5], in assay [7] and in [8] was “inactive” throughout. Moreover, the Potency result in assay [10] and in assay [11] was “inactive” throughout. Besides, the Potency in assay [3] is 8.41 µM (active); in assay [6], 68.5 µM (active) and 8.41 µM (active); in [9], 28.2 µM (active) and 17.4 µM (active).
Consider `CCCCCCCCCC(=O)OC`, for which the Potency entry in assay [1], in [2], in assay [3], in assay [4], in assay [5] and in assay [7] was “inactive” in each case. The Potency result in assay [12], in assay [8], in assay [9], in [10] and in assay [11] was “inactive” in each case. Also, the Potency in assay [6] is 47.7 µM (active) and inactive.
`c1ccncc1`: the Potency result in [1], in [2], in assay [3], in assay [4], in assay [5] and in assay [6] was “inactive” in each case. Moreover, the Potency entry in assay [7], in [8], in assay [9], in assay [10] and in [11] was “inactive” throughout.
In the case of `OCCO`, the Potency result in assay [1], in assay [2], in assay [3], in assay [4], in assay [5] and in assay [6] was “inactive” each time. Besides, the Potency entry in assay [12], in [8], in assay [9], in assay [10] and in assay [11] was “inactive” each time. Further, the Potency in [7] was 34.6 µM (active) and inactive.
Regarding `O=C(c1ccccc1)c1ccccc1O`, the Potency result in assay [1], in [2], in assay [3], in assay [4], in assay [5] and in [6] was “inactive” throughout. In addition, the Potency result in assay [10] and in assay [11] was “inactive” throughout. Moreover, the Potency in [7] was 40.9 µM (active); in assay [8], 40.9 µM (active) and 63.3 µM (active); in assay [9] it was 11.5 µM (active) and 15.9 µM (active).
Consider `CC(C)OC=O`, for which the Potency result in assay [1], in assay [2], in assay [3], in assay [4], in [5] and in assay [6] was “inactive” each time. The Potency result in assay [7], in assay [12], in assay [8], in assay [9], in assay [10] and in assay [11] was “inactive” each time.
Turning to `Clc1nc(Cl)c(Cl)c(Cl)c1Cl`, the Potency result in [1], in assay [2], in assay [3], in [4], in assay [5] and in assay [6] was “inactive” each time. The Potency entry in [7], in [8], in assay [9], in [10] and in [11] was “inactive” in each case. The Potency in [12] was 31.9 µM (active).
